Hits are enriched below; roughly 1.4% of the tested compounds scored in any of these assays.
MCL1 BIM primary = MCL1-BIM-BH3 interaction inhibition (human). GST-MCL1 / FITC-Bim-BH3 fluorescence polarization. inhibition, % at 10.9 µM. 320,000 tested, 0.68% active. AID 2057;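 active means inhibition above the mean inhibition of all tested compounds plus 3 SD, set per campaign, cut at about 40% in these data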;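 further: 0% = DMSO wells and 100% = unlabeled Bim-BH3 peptide control; higher means more loss of mP so more displacement of Bim peptide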
EBV gp42 block = inhibitors of Epstein-Barr virus glycoprotein 42. 220,000 tested, 0.42% active. Fluorescence polarization binding assay, mP read-out. inhibition, % (tested at 21.74 µM); in the data active means inhibition above about 50%
MEX-5 binding = C. elegans MEX-5 TCR-2 RNA binding activity | AID 1832 | MEX-5/FITC-TCR2 RNA binding, fluorescence polarization; stronger effect = lower value | Q9XUB2 | activity score (negative = inhibition of binding), % at 10 µM | 300,000 tested, 0.38% active;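 active means inhibition past about -25% in most replicates, and total fluorescence under double the plate's negative control median, limit read from the data; inconclusive means replicates evenly split on the limit, or fluorescence at least double controls; inactive means too little inhibition in most replicates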;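 further: 0% = DMSO and -100% = 5 µM competing unlabeled TCR2 RNA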
eLon inh = inhibitors of E. coli Lon protease. P0A9M0. purified E. coli Lon protease, fluorescence polarization. inhibition, % at 7.94 µM. 360,000 tested, 0.42% active. AID 602123; in the data active means inhibition above about 13%, passing the limit was not always enough;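 further: 0% = enzyme with probe and DMSO and 100% = no enzyme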
Target sequence (P0A9M0 whole entry, looked up): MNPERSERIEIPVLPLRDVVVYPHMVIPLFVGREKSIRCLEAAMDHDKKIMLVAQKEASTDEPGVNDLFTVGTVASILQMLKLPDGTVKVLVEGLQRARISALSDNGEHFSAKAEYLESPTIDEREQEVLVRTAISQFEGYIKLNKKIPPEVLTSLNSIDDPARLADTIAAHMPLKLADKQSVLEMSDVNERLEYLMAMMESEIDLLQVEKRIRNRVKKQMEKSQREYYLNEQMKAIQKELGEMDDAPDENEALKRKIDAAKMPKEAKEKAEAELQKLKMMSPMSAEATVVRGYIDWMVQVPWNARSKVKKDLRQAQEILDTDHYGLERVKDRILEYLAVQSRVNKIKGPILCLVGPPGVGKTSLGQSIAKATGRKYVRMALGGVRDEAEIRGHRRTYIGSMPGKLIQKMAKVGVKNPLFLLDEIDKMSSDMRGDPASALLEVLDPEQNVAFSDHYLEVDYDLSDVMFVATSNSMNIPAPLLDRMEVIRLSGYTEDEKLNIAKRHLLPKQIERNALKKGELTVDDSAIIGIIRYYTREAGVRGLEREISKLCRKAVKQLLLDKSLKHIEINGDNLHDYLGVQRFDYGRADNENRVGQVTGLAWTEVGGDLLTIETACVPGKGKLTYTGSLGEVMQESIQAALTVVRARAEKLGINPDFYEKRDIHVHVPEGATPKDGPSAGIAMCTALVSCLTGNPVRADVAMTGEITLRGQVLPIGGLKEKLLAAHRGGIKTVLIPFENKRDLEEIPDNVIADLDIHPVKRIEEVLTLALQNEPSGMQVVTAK
BCLXL inh = blocks human Bcl-xL binding to Bim BH3 peptide | Q07817 | inhibition, % at 10.9 µM | 320,000 tested, 0.7% active | GST-Bcl-xL / FITC-Bim BH3 peptide fluorescence polarization;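 active means inhibition above the mean of all tested compounds plus 3 SD, cutoff set per campaign, cut at about 30% in these data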;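 further: 0% = DMSO wells and 100% = unlabeled Bim-BH3 peptide competitor; inhibitors lower millipolarization by displacing the labeled peptide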
GLD-1 RNA inh = GLD-1-TGE RNA interaction inhibition (C. elegans) | purified GLD-1 + fluorescein TGE RNA, fluorescence polarization | inhibition, % at 5.96 µM | 320,000 tested, 0.44% active | AID 2280;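 active means percent inhibition above a per-plate cutoff, the plate mean of test compounds plus 3 SD, cut at about 30% in these data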;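 further: 0% = DMSO wells with GLD-1 and probe and 100% = wells lacking GLD-1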
BCLXL inh confirm = counter-screen for MCL1 inhibitors: confirmation of human Bcl-xL inhibitors | 1,700 tested, 54% active | shares compounds with MCL1 BIM primary | inhibition, % at 10.9 µM | AID 2166 | GST-Bcl-xL / FITC-Bim BH3 peptide FP binding;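 active means inhibition above a cutoff equal to the mean inhibition of all tested compounds plus 3 SD, cut at about 30% in these data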;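 further: 0% = DMSO wells and 100% = unlabeled Bim BH3 control peptide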
MCL1 BIM confirm = MCL1-BIM-BH3 interaction inhibition, confirmation; shares compounds with MCL1 BIM primary; GST-MCL1 / FITC-Bim-BH3 fluorescence polarization; inhibition, % at 10.9 µM; 1,700 tested, 61% active; AID 2168;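 active means inhibition above the average of all tested compounds plus 3 SD, cut at about 40% in these data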;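 further: 0% = DMSO wells and 100% = unlabeled Bim-BH3 control peptide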
The depositor's hits bear a star; ? = inconclusive; / = no result given; + = active, no number.

SMILES	MCL1 BIM primary	EBV gp42 block	MEX-5 binding	eLon inh	BCLXL inh	GLD-1 RNA inh	BCLXL inh confirm	MCL1 BIM confirm
O=C1c2cccc3c([N+](=O)[O-])ccc(c23)C(=O)N1c1ccc(Cl)cn1	139*	80*	-15	65*	120*	103*	82*	105*
Cc1cccc(N2CCN(C(=O)COc3cc(=O)n(C)c4ccccc34)CC2)c1C	3	-4	2	-8	8	3	/	/
Cc1ccc(C)c(C(=O)CCC(=O)OCn2nnc3ccccc3c2=O)c1	85*	/	/	2	2	-3	12	9
CN1CCN(C2=C(Cl)C(=O)C(c3cnc(N4CCCCC4)s3)=C(Cl)C2=O)CC1	93*	-7	-71*	8	77*	27	72*	92*
CCc1ccc[n+](-c2nc3ccccc3nc2C(=C=[N-])C#N)c1	84*	37	-13	-25	88*	50*	21	27
COc1ccc(CC(=O)N/N=C(\C)CC(=O)Nc2ccc3c(c2)OCCO3)cc1OC	0	/	0	6	2	6	/	/
COCCNC(=O)C1Nc2ccc(C(F)(F)F)cc2C2C=CCC12 (stereo not given)	3	/	0	-2	1	2	/	/
COc1ccc(-c2nc(CSCC(=O)N3CCN(C)CC3)c(C)o2)cc1OC	-1	-31	-1	-3	0	6	/	/
O=C1C2C(C(=O)N1/N=C/c1cc([N+](=O)[O-])c(O)cc1O)C1C=CC2C12CC2 (stereo not given)	48*	16	-9	4	13	-1	18	59*
COc1ccc(S(=O)(=O)N2CCCCCC2)cc1NC(C)C(=O)Nc1ccc(NC(C)=O)cc1 (stereo not given)	/	/	/	-3	/	/	/	/
Nc1nn2c(-c3ccccc3)cc(=O)[nH]c2c1N=Nc1ccc(O)cc1	64*	47	-3	-17	25	-6	38*	74*
CCCOP(=O)(c1ccc(N(C)C)cc1)C(Nc1ccccc1)c1ccc(C)cc1 (stereo not given)	44*	-1	/	-3	2	7	-6	-9
COc1ccc(C2C(C(C)=O)=C(C)N=c3s/c(=C\c4ccco4)c(=O)n32)c(OC)c1 (stereo not given)	-5	-40	1	-3	-3	-4	/	/
CCOC(=O)c1ccc(N2CCOCC2)c(NC(=O)c2c(-c3ccccc3)noc2C)c1	11	-14	0	-5	9	8	/	/
O=C(Nc1nc(-c2ccco2)c(-c2ccco2)s1)c1cnccn1	102*	/	-1	/	33*	14	16	27
COc1cc(C2C3CN(C)CC=C3C(C#N)=C(N)C2(C#N)C#N)ccc1OC(C)C (stereo not given)	66*	10	-30*	9	60*	12	21	27
COc1cc(/C=C2\CCc3c2nc2ccccc2c3C(=O)O)cc(OC)c1OC	76*	-8	-26*	-10	20	2	30	75*
CNc1ccccc1	4	/	/	7	4	1	/	/
CCN(CC)C(=O)COc1ccc2c(-c3ccccc3)cc(=O)oc2c1	+	/	1	2	6	6	2	-3
N=C1/C(=C\c2ccc(-c3cccc(C(=O)O)c3)o2)C(=O)N=C2SC=C(c3ccccc3)N12	41*	82*	1	-65	0	-26	10	35
COc1ccc(CC(=O)NCc2ccc3c(c2)cc(C)n3C)cc1OC	-1	-22	-1	-2	3	6	/	/
COC(=O)c1ccc2ccn(CC(=O)NC3CCCCC3)c2c1	49*	-19	-1	-6	28	24	3	-4
O=C(N/N=C/c1sc(=O)[nH]c1-[n+]1ccccc1)c1ccccc1[O-]	55*	41	-23	1	44*	28	46*	64*
CC(=O)C[C@H](O)CC(=O)[C@H]1OC(=O)CCCCCCCCc2ccccc21	/	/	/	-13	/	4	/	/
CC(=O)Nc1ccc(NC(=O)CSc2ccc3nnc(-c4cccnc4)n3n2)cc1	8	/	-11	-14	12	0	/	/
SMILES	MCL1 BIM primary	EBV gp42 block	MEX-5 binding	eLon inh	BCLXL inh	GLD-1 RNA inh	BCLXL inh confirm	MCL1 BIM confirm
COc1cc(NS(=O)(=O)c2ccc(C)cc2)c2ncccc2c1	6	-24	0	1	3	-2	/	/
CCN(CC(=O)NCc1ccco1)S(=O)(=O)c1ccc(OC)cc1	-2	/	1	-4	5	-2	/	/
O=C(NCCN1CCCCC1)c1cccc2c1C(=O)c1ccc(N3CCCC3)cc1S2(=O)=O	/	/	/	-26	/	14	/	/
CC(=O)c1c2c3c(cccc3n(C)c1=O)C(=O)c1ccccc1-2	96*	/	-12	/	85*	67*	129*	152*
COc1ccccc1-c1cc(NC=O)c2ncc(-c3cccc(C(F)(F)F)c3)n2c1	/	/	/	-11	/	/	/	/
O=C(CCNS(=O)(=O)c1ccc(OC(F)(F)F)cc1)Nc1cccc(S(=O)(=O)N2CCCC2)c1	/	/	/	-6	/	/	/	/
CCOc1ccc(N/C(=C(/C(Cl)=C(Cl)Cl)[N+](=O)[O-])n2cncn2)cc1	93*	28	-49*	/	92*	55*	121*	156*
COc1ccc(C(=O)C[n+]2cc(Br)cc3ccccc32)cc1[N+](=O)[O-]	75*	/	-1	-62	54*	-86	22	24
CC(C)(C)c1cc[n+](C2=C([O-])c3ccccc3C(=O)/C2=N\S(=O)(=O)c2ccccc2)cc1	-6	3	-3	0	2	2	/	/
CCOC(=O)c1cc(C#N)c(SCC(=O)c2cc(C#N)c(SC)nc2C)[nH]c1=O	117*	22	-5	-4	103*	77*	21	18
CCN(CC)C(=O)[C@H]1CC(CC(=O)NCCN2CCOCC2)C(=O)N2CCc3c([nH]c4ccc(OC)cc34)[C@]12C (stereo not given in full)	/	/	/	-3	/	/	/	/
CCC(CC)c1nnc(NC(=O)COc2ccc3c(C)cc(=O)oc3c2)s1	-5	-16	/	-3	-5	0	/	/
O=C(COC(=O)c1ccc2ncsc2c1)Nc1cc([N+](=O)[O-])ccc1Cl	42*	/	/	-22	-8	-3	-6	-18
CCOC(=O)C1CCN(C(=O)COC(=O)c2c(C)c(CC)nc3ccccc23)CC1	/	/	/	3	/	2	/	/
C=CCn1c(C)cc(C(=O)CSc2n[nH]c(N)n2)c1C	47*	1	-1	0	-1	-3	13	3
Cc1cc2c(cc1[N+](=O)[O-])NC(CNC(C)C)CC2 (stereo not given)	96*	-18	0	0	98*	51*	5	4
